CD40 NFkB inh = CD40 pathway inhibition in BL2 cells | BL2 NF-kB luciferase reporter, CD40L-induced, 4 h | inhibition, % at 10 µM | 83,000 compounds, 0.94% hits;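 active = mean inhibition of at least 50% with a set share of replicates also reaching that level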
Large screens that a line does not name were inactive; [ ] = another dose, or the depositor's remark. This excerpt belongs to a sample that is enriched for hits.

CCCC(=O)NC1=C(Cl)C(=O)c2ccccc2C1=O	CD40 NFkB inh 107
CN(C)C(=O)c1cccc(-c2ccc3c(c2)[C@@H]2[C@@H](CCN2C(=O)Cc2ccccn2)[C@H](CO)N3C)c1	none
O=C(Cc1ccccn1)N1CC(=O)N2[C@H](CO)[C@@H](c3ccc(C#CCC4CCCC4)cc3)[C@@H]2C1	none
COc1cccc(C#Cc2ccc([C@@H]3[C@@H](C#N)N(C(=O)c4ccccn4)[C@H]3CO)cc2)c1	none
CC(=O)N(C)C[C@@H]1OCc2ccccc2-c2ccccc2C(=O)N([C@@H](C)CO)C[C@H]1C	none
Cc1ccccc1S(=O)(=O)N1C[C@H](O)COC[C@@H]2O[C@H](CC(=O)N3CCCCC3)CC[C@H]21	none
O=C(NC1CC1)c1ccc(-c2nc3ccccc3s2)s1	CD40 NFkB inh 75
c1ccc2[nH]c(-c3ccc4c(c3)OCO4)nc2c1	none
COc1ccc(S(=O)(=O)N(C)C[C@H]2Oc3ccc(NC(=O)Nc4ccc(C(F)(F)F)cc4)cc3C(=O)N([C@H](C)CO)C[C@@H]2C)cc1	none
c1csc(-c2nc3ccccc3s2)c1	none
C[C@@H]1CN([C@H](C)CO)C(=O)c2c(c3ccccc3n2C)-c2ccccc2CO[C@H]1CN(C)Cc1ccc(C(F)(F)F)cc1	none
N#C[C@@H]1[C@@H](c2ccc(C#Cc3cccc(F)c3)cc2)[C@@H](CO)N1C(=O)C1CC1	none
C[C@H]1CN(C)C(=O)c2cccnc2O[C@@H]1CN(C)C	none
C[C@@H]1CCCCO[C@@H](CN(C)CC2CCCCC2)[C@@H](C)CN([C@H](C)CO)C(=O)c2cc(NC(=O)Nc3ccc(C(F)(F)F)cc3)ccc2O1	none
O=C(c1ccc(-c2nc3ccccc3s2)s1)N1CCOCC1	CD40 NFkB inh 88
COCC#Cc1ccc([C@@H]2[C@H](C#N)N(C(=O)Cc3ccccc3)[C@H]2CO)cc1	none
N#C[C@@H]1[C@H](c2ccc(C#Cc3cccc(F)c3)cc2)[C@@H](CO)N1C(=O)C1CCC1	CD40 NFkB inh 99
CCS(=O)(=O)N1[C@H](C#N)[C@@H](c2ccc(C#Cc3ccccc3F)cc2)[C@H]1CO	none
C[C@@H]1CN([C@@H](C)CO)C(=O)c2cccc(NC(=O)CCCCCC(=O)Nc3ccccc3N)c2O[C@H]1CN(C)Cc1ccc(Cl)c(Cl)c1	none
C[C@@H]1CN([C@@H](C)CO)C(=O)c2c(c3ccccc3n2C)-c2ccccc2CO[C@@H]1CN(C)Cc1ccc(O)cc1	none
CCNC(=O)[C@@H]1[C@@H](CO)[C@@H]2Cn3c(ccc(-c4ccncc4)c3=O)[C@@H]2N1Cc1ccc2c(c1)OCO2	none
C[C@@H]1CN([C@H](C)CO)C(=O)Cc2cc(NC(=O)Nc3ccc(C(F)(F)F)cc3)ccc2O[C@@H]1CN(C)CC1CCCCC1	none
CC(C)CC#Cc1ccc([C@@H]2[C@H]3CN(C(=O)NC4CCCC4)CC(=O)N3[C@H]2CO)cc1	none
O=C(Nc1nccs1)[C@H]1[C@H](CO)[C@H]2Cn3c(cccc3=O)[C@@H]1N2C(=O)C1CCCC1	none
COc1cccc(NC(=O)N(C)C[C@@H]2OCc3ccccc3-c3c(n(C)c4ccccc34)C(=O)N([C@H](C)CO)C[C@@H]2C)c1	none
C[C@H](CO)N1C[C@H](C)[C@@H](CN(C)Cc2ccc3c(c2)OCO3)Oc2ccc(NC(=O)Nc3ccc(C(F)(F)F)cc3)cc2C1=O	none
COc1cccc(S(=O)(=O)N2CC[C@@H]3[C@H]2c2cc(C#Cc4cccnc4)ccc2N[C@@H]3CO)c1	none
O=C(C[C@@H]1C=C[C@@H](NC(=O)Nc2ccc3c(c2)OCO3)[C@H](CO)O1)NCCCN1CCOCC1	none
C[C@H]1CN([C@@H](C)CO)C(=O)c2cc(C3=CCCCC3)cnc2O[C@H]1CN(C)S(=O)(=O)c1cn(C)cn1	none
CCN(C[C@H]1[C@@H](c2ccc(-c3ccccc3F)cc2)[C@@H](CO)N1C(C)=O)C(C)=O	none
N#C[C@@H]1[C@@H](c2ccc(C#Cc3ccc(F)cc3)cc2)[C@H](CO)N1C(=O)C1CCC1	none
COc1ccc(N2CCN(C(=O)Cn3c(=O)[nH]c4ccccc4c3=O)CC2)cc1	CD40 NFkB inh 29
CCCCCCCCNC(C)C(O)c1ccc(SC(C)C)cc1 (stereo not drawn)	CD40 NFkB inh 39
COc1ccccc1S(=O)(=O)N(C)C[C@H]1OCc2ccccc2-c2ccccc2C(=O)N([C@@H](C)CO)C[C@@H]1C	none
CN1C(=O)c2cc(NS(=O)(=O)c3cccc(F)c3)ccc2OC[C@H]2O[C@H](CC(=O)NCCN3CCCCC3)CC[C@H]21	none
O=C(NCc1ccccn1)C1CCCN(S(=O)(=O)c2ccccc2)C1 (stereo not drawn)	CD40 NFkB inh 26
Cc1noc(C)c1S(=O)(=O)Nc1ccc2c(c1)CC(=O)N([C@@H](C)CO)C[C@@H](C)[C@@H](CN(C)Cc1ccc(Oc3ccccc3)cc1)O2	CD40 NFkB inh 74[25 µM]
COc1ccc(N2CCN(C(=O)COc3cccc4ccccc34)CC2)cc1	none
COc1ccc(C(=O)Nc2cccc(OC(=O)c3ccco3)c2)cc1	none
COC(=O)C12OCC34C(CC5C(C)=C(O)C(=O)CC5(C)C3C(O)C1O)OC(=O)C(OC(=O)C=C(C)C)C24 (stereo not drawn)	CD40 NFkB inh 103
CN(CC(=O)Nc1ccccc1Cl)C(=O)COC(=O)c1ccc(S(=O)(=O)C(F)F)cc1	none
N#C[C@H]1[C@@H](c2ccc(C#Cc3ccccc3F)cc2)[C@@H](CO)N1C(=O)C1CCC1	none
C[C@H](CO)N1C[C@H](C)[C@H](CN(C)C(=O)C2CCOCC2)Oc2ncc(C#CCc3ccccc3)cc2C1=O	CD40 NFkB inh 64[25 µM]
O=C(Nc1ccc(F)cc1)N1C[C@@H]2[C@H](c3ccccc31)[C@@H](CO)N2C(=O)c1ccncc1	none
C[C@@H]1CCCCO[C@@H](CN(C)CC2CCCCC2)[C@H](C)CN([C@@H](C)CO)C(=O)c2cc(NC(=O)Nc3ccc(C(F)(F)F)cc3)ccc2O1	none
COC(=O)c1ccc(CSc2cc(C)c3ccccc3n2)o1	CD40 NFkB inh 66
COC(=O)CCNS(=O)(=O)c1ccc2ccccc2c1	none
CC(NCCc1ccc(O)cc1)C(O)c1ccc(O)cc1 (stereo not drawn)	none
COC(=O)c1ccc(CSc2nnc(-c3ccccc3)n2C)o1	none
C[C@H]1CN([C@@H](C)CO)C(=O)c2c(c3ccccc3n2C)-c2ccccc2CO[C@@H]1CN(C)Cc1ccc(C(F)(F)F)cc1	none
C[C@H]1CN([C@@H](C)CO)C(=O)c2cc(C#CCc3ccccc3)cnc2O[C@H]1CN(C)C(=O)C1CCOCC1	none
CC=Cc1ccc2n(c1=O)C[C@H]1[C@H](CO)[C@@H](C(=O)N(C)C)[C@@H]2N1S(=O)(=O)c1ccccc1C (mixture of isomers)	none
C[C@H](CO)N1C[C@H](C)[C@@H](CN(C)C(=O)C2CCOCC2)Oc2ncc(C#CCc3ccccc3)cc2C1=O	none
COc1cccc(-c2ccc3c(c2)[C@H]2[C@H](CCN2C(=O)C2CCCC2)[C@@H](CO)N3)c1	none
COc1ccc2c3c(n(C)c2c1)[C@H](CO)N(C(=O)Nc1ccc(F)cc1)CC31CCN(C(=O)Nc2c(C)noc2C)CC1	none
CC(=O)N(C)C[C@@H]1Oc2ccc(NC(=O)NC(C)C)cc2C(=O)N(C)C[C@@H]1C	none
COc1ccc(S(=O)(=O)N(C)C[C@H]2Oc3ccc(NC(=O)Nc4ccc(C(F)(F)F)cc4)cc3C(=O)N([C@@H](C)CO)C[C@H]2C)cc1	CD40 NFkB inh 61[25 µM]

Compound activity as filed in PubChem.
